Results as given in the supplement of paper PMC10849652.
The full data set covers some 8,800 targets. This sample favours those with a hit. About 0.5% of all pairs of compound and target were hits.

How the values were obtained:
Test in all cases: log2 fold change, soluble protein after heating vs DMSO (PISA); higher = thermal stabilisation; K562 lysate, 10 uM; active = over 0.2 and 3.5 SD of the protein, either way, in both replicates (recomputed)
[1] = compound: C1=CC=C(C=C1)[C@H](COC2=CC3=C(C=C2)NC(=O)N3)NC(=O)C4=CC=CN(C4=O)CC5=CC(=C(C=C5)F)F
Method in brief: (§1)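 Soluble protein was defined as the supernatant remaining after 21,000xg for 90 min, following pooling of heated aliquots and adjustment to 0.5% NP-40 at 4°C. Before that, crude K562 extract at 1 mg/mL protein in PBS pH 7.4 with 1 mM MgCl2 was treated with 10 μM compound for 30 min and heated for 3 min across 48°C-58°C. Quantification used TMTpro 16plex LC-MS/MS with channel sums equalised, and values are log-two fold changes in thermal stability relative to solvent controls from duplicates.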

[2] = compound: CC1=C(SC2=C1C(=N[C@H](C3=NN=C(N32)C)CC(=O)N)C4=CC=C(C=C4)Cl)C
Method in brief: as §1

[3] = compound: CC1=C2C(=CC=C1)N=C(N(C2=O)C3=CC=CC=C3C)CN4C=NC5=C(N=CN=C54)N
Method in brief: as §1

[4] = compound: Cc1sc2c(c1C)C(c1ccc(Cl)cc1)=N[C@@H](CC(=O)OC(C)(C)C)c1nnc(C)n1-2
Method in brief: as §1

[5] = compound: c1ccc([C@@H]2C[C@H]2NC2CCNCC2)cc1
Method in brief: as §1

Measured: log2 fold change

TRAPPC9 isoform 2 (UniProt Q96Q05)
Chain of UniProt Q96Q05 (Q96Q05 whole entry, looked up): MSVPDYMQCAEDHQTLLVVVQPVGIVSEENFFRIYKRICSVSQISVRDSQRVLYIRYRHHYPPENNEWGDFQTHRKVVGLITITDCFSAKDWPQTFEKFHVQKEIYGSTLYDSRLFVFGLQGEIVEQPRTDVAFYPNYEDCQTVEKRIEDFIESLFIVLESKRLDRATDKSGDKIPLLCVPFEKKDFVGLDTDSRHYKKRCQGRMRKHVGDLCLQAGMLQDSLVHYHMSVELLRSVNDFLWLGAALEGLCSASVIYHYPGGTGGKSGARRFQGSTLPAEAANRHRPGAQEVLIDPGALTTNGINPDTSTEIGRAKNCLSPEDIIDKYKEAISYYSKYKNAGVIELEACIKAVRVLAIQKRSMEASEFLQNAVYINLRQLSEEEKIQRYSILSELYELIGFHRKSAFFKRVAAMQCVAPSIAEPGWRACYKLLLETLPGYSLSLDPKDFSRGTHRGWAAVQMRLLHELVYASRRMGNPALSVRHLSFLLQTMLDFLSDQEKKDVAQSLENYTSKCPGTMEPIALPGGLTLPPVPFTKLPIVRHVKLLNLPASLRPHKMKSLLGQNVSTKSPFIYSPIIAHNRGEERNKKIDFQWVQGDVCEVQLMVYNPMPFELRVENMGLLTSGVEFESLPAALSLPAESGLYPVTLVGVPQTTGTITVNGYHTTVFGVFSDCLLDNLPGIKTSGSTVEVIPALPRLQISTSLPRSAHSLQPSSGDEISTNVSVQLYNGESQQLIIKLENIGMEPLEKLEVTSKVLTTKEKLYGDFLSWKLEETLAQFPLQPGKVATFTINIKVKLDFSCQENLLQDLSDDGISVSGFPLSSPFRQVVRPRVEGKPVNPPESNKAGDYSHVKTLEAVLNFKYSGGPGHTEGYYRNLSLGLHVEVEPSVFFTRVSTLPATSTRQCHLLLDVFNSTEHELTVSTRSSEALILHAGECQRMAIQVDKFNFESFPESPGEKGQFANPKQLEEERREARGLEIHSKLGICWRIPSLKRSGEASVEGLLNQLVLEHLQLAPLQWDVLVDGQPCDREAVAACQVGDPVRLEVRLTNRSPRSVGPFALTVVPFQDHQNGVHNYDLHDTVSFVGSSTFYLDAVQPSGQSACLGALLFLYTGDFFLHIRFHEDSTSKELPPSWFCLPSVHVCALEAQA
inactive: [1] 0.001 | [2] 0.05 | [3] 0 | [4] 0.055 | [5] -0.042

TLK2 isoform 2 (UniProt Q86UE8)
inactive: [1] 0.014 | [2] -0.027 | [3] 0.033 | [4] -0.015 | [5] -0.075

TUBB (UniProt P07437)
inactive: [1] 0.025 | [2] 0.027 | [3] -0.005 | [4] 0.014 | [5] -0.001

TPP2 (UniProt P29144)
Chain of UniProt P29144 (P29144 whole entry, looked up): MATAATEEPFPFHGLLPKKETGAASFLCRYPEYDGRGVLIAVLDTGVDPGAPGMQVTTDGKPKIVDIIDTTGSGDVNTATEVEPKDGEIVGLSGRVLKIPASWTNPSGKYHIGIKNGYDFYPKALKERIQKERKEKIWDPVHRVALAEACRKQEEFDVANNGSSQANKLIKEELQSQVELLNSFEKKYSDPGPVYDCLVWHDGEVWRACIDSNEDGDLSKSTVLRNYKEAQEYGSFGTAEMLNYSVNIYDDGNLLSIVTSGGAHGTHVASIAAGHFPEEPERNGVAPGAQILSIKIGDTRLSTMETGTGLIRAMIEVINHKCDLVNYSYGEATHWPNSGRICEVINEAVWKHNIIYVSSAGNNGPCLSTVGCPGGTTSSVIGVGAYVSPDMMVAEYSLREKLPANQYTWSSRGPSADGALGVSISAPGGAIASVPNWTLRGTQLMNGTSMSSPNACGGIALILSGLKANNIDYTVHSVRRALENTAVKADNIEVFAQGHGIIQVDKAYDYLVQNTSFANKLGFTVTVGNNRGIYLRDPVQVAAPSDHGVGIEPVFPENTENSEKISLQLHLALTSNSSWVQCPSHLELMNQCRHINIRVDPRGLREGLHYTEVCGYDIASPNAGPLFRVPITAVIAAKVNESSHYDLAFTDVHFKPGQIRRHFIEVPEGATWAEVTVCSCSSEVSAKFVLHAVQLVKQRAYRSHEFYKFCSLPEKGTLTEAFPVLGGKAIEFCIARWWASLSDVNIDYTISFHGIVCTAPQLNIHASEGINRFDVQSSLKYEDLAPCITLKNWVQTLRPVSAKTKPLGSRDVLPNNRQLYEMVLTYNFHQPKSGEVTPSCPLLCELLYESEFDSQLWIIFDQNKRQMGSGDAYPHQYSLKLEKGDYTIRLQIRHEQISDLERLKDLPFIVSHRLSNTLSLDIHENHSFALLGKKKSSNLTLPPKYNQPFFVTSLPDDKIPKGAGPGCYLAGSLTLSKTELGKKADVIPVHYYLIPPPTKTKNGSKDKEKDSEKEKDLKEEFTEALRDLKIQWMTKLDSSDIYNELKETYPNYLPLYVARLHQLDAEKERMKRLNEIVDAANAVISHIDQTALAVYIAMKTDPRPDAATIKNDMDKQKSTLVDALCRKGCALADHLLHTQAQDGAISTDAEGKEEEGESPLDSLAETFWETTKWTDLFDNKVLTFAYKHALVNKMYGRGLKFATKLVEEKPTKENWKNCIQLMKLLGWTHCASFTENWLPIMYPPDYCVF
inactive: [1] 0.006 | [2] 0.008 | [3] -0.002 | [4] 0.039 | [5] 0.025

TBCE (UniProt Q15813)
inactive: [1] 0.008 | [2] -0.027 | [3] 0.014 | [4] 0.008 | [5] 0.015

TTI1 (UniProt O43156)
Chain of UniProt O43156 (O43156 whole entry, looked up): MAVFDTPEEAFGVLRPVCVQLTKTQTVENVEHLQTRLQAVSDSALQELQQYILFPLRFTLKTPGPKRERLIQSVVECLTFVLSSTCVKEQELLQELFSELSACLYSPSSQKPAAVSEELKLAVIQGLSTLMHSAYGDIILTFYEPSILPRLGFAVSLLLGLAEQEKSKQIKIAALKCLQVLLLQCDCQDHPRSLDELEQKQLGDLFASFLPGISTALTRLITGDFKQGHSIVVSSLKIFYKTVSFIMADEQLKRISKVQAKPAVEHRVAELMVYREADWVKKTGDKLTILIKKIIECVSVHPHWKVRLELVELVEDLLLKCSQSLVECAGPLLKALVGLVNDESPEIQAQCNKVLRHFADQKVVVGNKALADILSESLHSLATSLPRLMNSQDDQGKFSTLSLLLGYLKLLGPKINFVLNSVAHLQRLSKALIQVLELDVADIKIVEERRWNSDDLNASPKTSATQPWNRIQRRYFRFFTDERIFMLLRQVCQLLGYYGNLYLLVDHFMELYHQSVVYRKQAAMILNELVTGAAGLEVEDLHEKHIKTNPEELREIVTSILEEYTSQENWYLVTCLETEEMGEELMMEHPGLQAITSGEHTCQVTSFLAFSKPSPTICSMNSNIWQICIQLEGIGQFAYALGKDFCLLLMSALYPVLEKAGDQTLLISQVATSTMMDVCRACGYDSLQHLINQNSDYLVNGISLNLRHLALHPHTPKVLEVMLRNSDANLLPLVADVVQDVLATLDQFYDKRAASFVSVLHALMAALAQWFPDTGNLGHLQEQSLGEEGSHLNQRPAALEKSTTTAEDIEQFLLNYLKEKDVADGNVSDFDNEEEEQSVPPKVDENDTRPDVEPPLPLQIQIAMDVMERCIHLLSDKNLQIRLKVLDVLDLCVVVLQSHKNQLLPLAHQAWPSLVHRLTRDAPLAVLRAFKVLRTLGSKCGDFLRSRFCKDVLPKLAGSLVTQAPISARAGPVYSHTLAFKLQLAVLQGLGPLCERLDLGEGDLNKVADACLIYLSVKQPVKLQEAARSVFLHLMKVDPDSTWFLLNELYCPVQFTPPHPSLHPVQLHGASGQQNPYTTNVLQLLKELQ
inactive: [1] -0.004 | [2] -0.011 | [3] -0.004 | [4] 0.034 | [5] 0.051

TBC1D8B (UniProt Q0IIM8)
Chain of UniProt Q0IIM8 (Q0IIM8 whole entry, looked up): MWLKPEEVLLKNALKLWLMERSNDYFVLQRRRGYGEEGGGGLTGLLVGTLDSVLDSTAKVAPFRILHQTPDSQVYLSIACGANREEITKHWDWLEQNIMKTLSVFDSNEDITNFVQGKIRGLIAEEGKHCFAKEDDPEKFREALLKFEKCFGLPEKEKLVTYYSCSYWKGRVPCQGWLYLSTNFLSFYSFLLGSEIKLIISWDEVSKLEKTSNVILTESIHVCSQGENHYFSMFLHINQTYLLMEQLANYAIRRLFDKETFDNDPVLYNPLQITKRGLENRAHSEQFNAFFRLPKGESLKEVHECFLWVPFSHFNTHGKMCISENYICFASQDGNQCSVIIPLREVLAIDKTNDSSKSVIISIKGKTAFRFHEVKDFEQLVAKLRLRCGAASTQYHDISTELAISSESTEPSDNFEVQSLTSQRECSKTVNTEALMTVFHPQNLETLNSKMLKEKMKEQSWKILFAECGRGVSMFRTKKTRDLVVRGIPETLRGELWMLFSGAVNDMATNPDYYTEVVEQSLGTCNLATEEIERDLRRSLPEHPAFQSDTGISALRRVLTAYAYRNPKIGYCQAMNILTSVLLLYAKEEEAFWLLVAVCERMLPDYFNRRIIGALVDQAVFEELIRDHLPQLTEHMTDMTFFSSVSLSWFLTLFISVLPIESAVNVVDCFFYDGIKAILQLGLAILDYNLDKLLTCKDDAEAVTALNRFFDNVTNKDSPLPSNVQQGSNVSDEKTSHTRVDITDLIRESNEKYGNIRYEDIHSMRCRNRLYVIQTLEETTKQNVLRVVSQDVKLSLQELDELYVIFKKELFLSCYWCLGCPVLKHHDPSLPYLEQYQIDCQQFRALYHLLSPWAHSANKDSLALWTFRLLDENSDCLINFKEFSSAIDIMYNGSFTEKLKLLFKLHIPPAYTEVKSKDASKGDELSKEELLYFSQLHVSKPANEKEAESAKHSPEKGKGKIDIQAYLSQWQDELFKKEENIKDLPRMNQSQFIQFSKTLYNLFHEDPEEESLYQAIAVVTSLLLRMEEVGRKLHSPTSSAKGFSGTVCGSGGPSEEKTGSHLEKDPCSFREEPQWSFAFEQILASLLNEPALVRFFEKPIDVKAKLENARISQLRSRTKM
inactive: [1] -0.086 | [2] -0.078 | [3] -0.038 | [4] -0.013 | [5] -0.101

UBXN6 (UniProt Q9BZV1)
Chain of UniProt Q9BZV1 (Q9BZV1 whole entry, looked up): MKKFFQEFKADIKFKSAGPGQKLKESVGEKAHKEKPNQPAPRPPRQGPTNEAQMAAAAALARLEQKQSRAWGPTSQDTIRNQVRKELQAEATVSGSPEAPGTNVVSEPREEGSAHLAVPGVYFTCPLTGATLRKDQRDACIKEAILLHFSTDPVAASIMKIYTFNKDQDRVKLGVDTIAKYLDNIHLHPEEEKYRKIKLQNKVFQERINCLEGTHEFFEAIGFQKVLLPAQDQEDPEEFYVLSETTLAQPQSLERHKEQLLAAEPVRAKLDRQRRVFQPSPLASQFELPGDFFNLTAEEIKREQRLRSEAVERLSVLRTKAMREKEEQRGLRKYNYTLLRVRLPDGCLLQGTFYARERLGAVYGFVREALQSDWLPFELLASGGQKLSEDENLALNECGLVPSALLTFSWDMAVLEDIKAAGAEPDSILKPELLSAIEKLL
inactive: [1] -0.03 | [2] 0.027 | [3] 0.03 | [4] 0.022 | [5] 0.031

TFIP11 (UniProt Q9UBB9)
inactive: [1] -0.033 | [2] -0.022 | [3] 0.007 | [4] -0.002 | [5] 0.044
